# PubChem BioAssay AID1159580 (chemical genetic matrix, 2015)
# Among all 5,500 compounds or so, about 2,000 (36%) were called active. Not shown: some 18% with an inconclusive outcome. Some of the results follow. Values without a mark were called inactive. Cut-off read from the data, not from the text of the source: active = normalized growth mostly below about 0.91 (no sharp cut-off); inconclusive = no clear call, values can overlap the other calls; inactive = mostly above about 0.92.
# Test: chemical genetic growth profiling, strain panel (AID 1159580);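 note: tested at 20 µM; growth read once vehicle control cultures reached saturation at 30 °C; 1 = growth at the plate median or of vehicle wells; lower values mean less growth of the strain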
# Settings: growth OD
structure (smiles),measurement,setting,value
ClC1=C(Cl)C2(Cl)C3C4C=CC(C4)C3C1(Cl)C2(Cl)Cl (configuration not stated),normalized growth,"S. cerevisiae deletion strains, locus YJR075W, strain HOC1, active compounds read low",1.01
same,normalized growth,"S. cerevisiae deletion strains, locus YKL009W, strain mrt4, active compounds read low",0.953
same,normalized growth,"S. cerevisiae deletion strains, locus YKL068W, active compounds read low",0.996
same,normalized growth,"S. cerevisiae deletion strains, locus YKL085W, strain MDH1 (second series), active compounds read low",0.996
same,normalized growth,"S. cerevisiae deletion strains, locus YKL085W, strain MDH1, active compounds read low",0.996
same,normalized growth,"S. cerevisiae deletion strains, locus YKL160W, strain elf1, active compounds read low",0.998
same,normalized growth,"S. cerevisiae deletion strains, locus YKL190W, strain CNB1, active compounds read low",1
same,normalized growth,"S. cerevisiae deletion strains, locus YKR001C, strain vps1, active compounds read low",0.998
same,normalized growth,"S. cerevisiae deletion strains, locus YKR026C, strain gcn3, active compounds read low",0.997
same,normalized growth,"S. cerevisiae deletion strains, locus YKR091W, strain srl3, active compounds read low",0.996
same,normalized growth,"S. cerevisiae deletion strains, locus YLL001W, strain dnm1, active compounds read low",0.998
same,normalized growth,"S. cerevisiae deletion strains, locus YLL026W, active compounds read low",1
same,normalized growth,"S. cerevisiae deletion strains, locus YLL041C, strain sdh2, active compounds read low",0.994
same,normalized growth,"S. cerevisiae deletion strains, locus YLR027C, strain aat2, active compounds read low",1.01
same,normalized growth,"S. cerevisiae deletion strains, locus YLR039C, strain RIC1, active compounds read low",0.942
same,normalized growth,"S. cerevisiae deletion strains, locus YLR058C, strain SHM2, active compounds read low",0.991
same,normalized growth,"S. cerevisiae deletion strains, locus YLR102C, strain apc9, active compounds read low",1
same,normalized growth,"S. cerevisiae deletion strains, locus YLR113W, strain HOG1, active compounds read low",0.892
same,normalized growth,"S. cerevisiae deletion strains, locus YLR221C, strain rsa3, active compounds read low",0.985
same,normalized growth,"S. cerevisiae deletion strains, locus YLR258W, strain gsy2, active compounds read low",0.997
same,normalized growth,"S. cerevisiae deletion strains, locus YLR262C, strain YPT6 (second series), active compounds read low",0.94
same,normalized growth,"S. cerevisiae deletion strains, locus YLR262C, strain YPT6, active compounds read low",0.859
same,normalized growth,"S. cerevisiae deletion strains, locus YLR268W, strain sec22, active compounds read low",0.98
same,normalized growth,"S. cerevisiae deletion strains, locus YLR320W, strain mms22, active compounds read low",0.994
same,normalized growth,"S. cerevisiae deletion strains, locus YLR330W, strain CHS5, active compounds read low",1
same,normalized growth,"S. cerevisiae deletion strains, locus YLR342W, strain FKS1 (second series), active compounds read low",0.916
same,normalized growth,"S. cerevisiae deletion strains, locus YLR342W, strain FKS1, active compounds read low",0.995
same,normalized growth,"S. cerevisiae deletion strains, locus YLR357W, strain rsc2, active compounds read low",1.02
same,normalized growth,"S. cerevisiae deletion strains, locus YLR370C, strain arc18, active compounds read low",0.997
same,normalized growth,"S. cerevisiae deletion strains, locus YLR371W, strain rom2, active compounds read low",0.981
same,normalized growth,"S. cerevisiae deletion strains, locus YLR384C, strain iki3, active compounds read low",0.988
same,normalized growth,"S. cerevisiae deletion strains, locus YLR418C, strain cdc73, active compounds read low",0.894
same,normalized growth,"S. cerevisiae deletion strains, locus YML016C, strain PPZ1, active compounds read low",0.998
same,normalized growth,"S. cerevisiae deletion strains, locus YML032C, strain rad52, active compounds read low",0.976
same,normalized growth,"S. cerevisiae deletion strains, locus YML120C, strain ndi1, active compounds read low",1
same,normalized growth,"S. cerevisiae deletion strains, locus YML124C, strain tub3, active compounds read low",0.984
same,normalized growth,"S. cerevisiae deletion strains, locus YMR058W, strain fet3, active compounds read low",0.999
same,normalized growth,"S. cerevisiae deletion strains, locus YMR078C, strain ctf18, active compounds read low",0.979
same,normalized growth,"S. cerevisiae deletion strains, locus YMR125W, strain sto1, active compounds read low",1
same,normalized growth,"S. cerevisiae deletion strains, locus YMR129W, active compounds read low",0.998
same,normalized growth,"S. cerevisiae deletion strains, locus YMR205C, strain PFK2, active compounds read low",0.99
same,normalized growth,"S. cerevisiae deletion strains, locus YMR223W, strain ubp8, active compounds read low",0.949
same,normalized growth,"S. cerevisiae deletion strains, locus YMR231W, strain pep5, active compounds read low",0.982
same,normalized growth,"S. cerevisiae deletion strains, locus YMR263W, strain SAP30, active compounds read low",0.999
same,normalized growth,"S. cerevisiae deletion strains, locus YMR307W, strain GAS1, active compounds read low",1.07
same,normalized growth,"S. cerevisiae deletion strains, locus YNL067W, strain RPL9B, active compounds read low",1
same,normalized growth,"S. cerevisiae deletion strains, locus YNL071W, strain lat1, active compounds read low",1.01
same,normalized growth,"S. cerevisiae deletion strains, locus YNL128W, strain TEP1, active compounds read low",0.992
same,normalized growth,"S. cerevisiae deletion strains, locus YNL153C, strain GIM3, active compounds read low",1.01
same,normalized growth,"S. cerevisiae deletion strains, locus YNL183C, strain NPR1, active compounds read low",0.951
same,normalized growth,"S. cerevisiae deletion strains, locus YNL209W, strain ssb2, active compounds read low",0.997
same,normalized growth,"S. cerevisiae deletion strains, locus YNL233W, strain BNI4, active compounds read low",0.986
same,normalized growth,"S. cerevisiae deletion strains, locus YNL248C, strain rpa49, active compounds read low",1.01
same,normalized growth,"S. cerevisiae deletion strains, locus YNL250W, strain rad50, active compounds read low",0.99
same,normalized growth,"S. cerevisiae deletion strains, locus YNL271C, strain bni1, active compounds read low",0.99
same,normalized growth,"S. cerevisiae deletion strains, locus YNL298W, strain CLA4, active compounds read low",0.981
same,normalized growth,"S. cerevisiae deletion strains, locus YNL307C, strain MCK1, active compounds read low",0.48 (active)
same,normalized growth,"S. cerevisiae deletion strains, locus YNL322C, strain KRE1 (second series), active compounds read low",0.97
same,normalized growth,"S. cerevisiae deletion strains, locus YNL322C, strain KRE1, active compounds read low",1
same,normalized growth,"S. cerevisiae deletion strains, locus YNR049C, strain mso1, active compounds read low",0.995
same,normalized growth,"S. cerevisiae deletion strains, locus YNR052C, strain pop2, active compounds read low",0.979
same,normalized growth,"S. cerevisiae deletion strains, locus YOL006C, strain TOP1, active compounds read low",0.969
same,normalized growth,"S. cerevisiae deletion strains, locus YOL012C, strain htz1",1.09
same,normalized growth,"S. cerevisiae deletion strains, locus YOL147C, strain pex11, active compounds read low",0.996
same,normalized growth,"S. cerevisiae deletion strains, locus YOR001W, strain rrp6, active compounds read low",0.993
same,normalized growth,"S. cerevisiae deletion strains, locus YOR061W, strain CKA2, active compounds read low",1
same,normalized growth,"S. cerevisiae deletion strains, locus YOR069W, strain VPS5, active compounds read low",0.996
same,normalized growth,"S. cerevisiae deletion strains, locus YOR070C, strain gyp1, active compounds read low",0.982
same,normalized growth,"S. cerevisiae deletion strains, locus YOR080W, strain dia2, active compounds read low",0.989
same,normalized growth,"S. cerevisiae deletion strains, locus YOR083W, strain WHI5, active compounds read low",0.991
same,normalized growth,"S. cerevisiae deletion strains, locus YOR106W, strain vam3, active compounds read low",0.97
same,normalized growth,"S. cerevisiae deletion strains, locus YOR136W, strain idh2, active compounds read low",0.98
same,normalized growth,"S. cerevisiae deletion strains, locus YOR144C, strain elg1, active compounds read low",0.991
same,normalized growth,"S. cerevisiae deletion strains, locus YOR184W, strain ser1, active compounds read low",0.911
same,normalized growth,"S. cerevisiae deletion strains, locus YOR231W, strain MKK1, active compounds read low",1.04
same,normalized growth,"S. cerevisiae deletion strains, locus YOR265W, strain rbl2, active compounds read low",0.991
same,normalized growth,"S. cerevisiae deletion strains, locus YOR270C, strain vph1, active compounds read low",0.967
same,normalized growth,"S. cerevisiae deletion strains, locus YOR290C, strain snf2, active compounds read low",0.991
same,normalized growth,"S. cerevisiae deletion strains, locus YOR316C, strain cot1, active compounds read low",1
same,normalized growth,"S. cerevisiae deletion strains, locus YPL051W, strain arl3, active compounds read low",1.01
same,normalized growth,"S. cerevisiae deletion strains, locus YPL055C, strain LGE1, active compounds read low",0.99
same,normalized growth,"S. cerevisiae deletion strains, locus YPL078C, strain atp4, active compounds read low",1
same,normalized growth,"S. cerevisiae deletion strains, locus YPL106C, strain sse1, active compounds read low",1
same,normalized growth,"S. cerevisiae deletion strains, locus YPL240C, strain hsp82, active compounds read low",1
same,normalized growth,"S. cerevisiae deletion strains, locus YPL241C, strain CIN2, active compounds read low",1.01
same,normalized growth,"S. cerevisiae deletion strains, locus YPL256C, strain CLN2, active compounds read low",1.04
same,normalized growth,"S. cerevisiae deletion strains, locus YPR119W, strain clb2, active compounds read low",0.987
same,normalized growth,"S. cerevisiae deletion strains, locus YPR141C, strain kar3, active compounds read low",0.982
same,normalized growth,"S. cerevisiae deletion strains, locus YPR163C, strain tif3, active compounds read low",0.981
same,normalized growth,"S. cerevisiae deletion strains, locus YPR167C, strain met16, active compounds read low",0.977
same,normalized growth,"S. cerevisiae deletion strains, strain wtn01, active compounds read low",0.983
same,normalized growth,"S. cerevisiae strains, strain wild type, active compounds read low",1.01
